Compounds without any hit were thinned out: in the full panel of roughly 79,000, 15% have a hit. No stated cut-off is given here; in the data, active means growth inhibition above about 70%; inactive means the rest.
What was measured:
[1] = NCI Yeast Anticancer Drug Screen. Data for the rad50 strain (AID 155);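 further: 0% = growth of vehicle-only cultures of the same strain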; conditions: S. cerevisiae rad50 strain growth inhibition; at 50.0 µM; hits give high values
How it was run: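 Relative growth inhibition (compound vs vehicle) was measured in yeast with a defined repair-gene alteration.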

[2] = NCI Yeast Anticancer Drug Screen. Data for the mec2-1 strain (AID 157); conditions: S. cerevisiae mec2-1 strain, at 50.0 µM, hits give high values
How it was run: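 Readout is yeast growth inhibition, normalised to vehicle-treated controls, in the mec2-1 strain exposed to compound.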

[3] = NCI Yeast Anticancer Drug Screen. Data for the sgs1 mgt1 strain (AID 161);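 further: 0% = growth of cultures given vehicle only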; conditions: S. cerevisiae sgs1 mgt1 strain, at 50.0 µM, hits give high values
How it was run: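 This yeast growth screen uses a strain with defined DNA-repair lesions; compound-treated growth is compared with vehicle-treated growth.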

[4] = NCI Yeast Anticancer Drug Screen. Data for the cln2 rad14 strain (AID 165);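 further: 0% = growth equal to vehicle treated cultures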; conditions: S. cerevisiae cln2 rad14 strain, at 50.0 µM, hits give high values
How it was run: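 Relative to vehicle controls, growth inhibition of compound-treated cln2 rad14 yeast was recorded.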

[5] = NCI Yeast Anticancer Drug Screen. Data for the bub3 strain (AID 167); conditions: S. cerevisiae bub3 mutant strain, at 50.0 µM, hits give high values
How it was run: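 Screening used yeast with an engineered genetic alteration affecting cell cycle control. Compound-exposed cultures were compared with vehicle cultures, and reduced growth was taken as inhibition.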

[6] = NCI Yeast Anticancer Drug Screen. Data for the mlh1 rad18 strain (AID 175); conditions: S. cerevisiae mlh1 rad18 strain growth inhibition; at 50.0 µM; hits give high values
How it was run: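 Test agents were incubated with a yeast strain of defined genotype (DNA damage repair defect). Inhibition of growth was derived by comparison with vehicle-exposed cultures.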

Measured: growth inhibition

O=[N+]([O-])c1ccc(N=NNc2ccc([N+](=O)[O-])cc2)cc1
inactive: [1] 4.5% | [2] -13% | [3] -2.05% | [4] -38.1% | [5] -2.95% | [6] 5.4%

CC(=O)OC1=C(C)C2=C3OC(=O)C(C)=C3CC[C@@]2(C)[C@@H](Cl)[C@@H]1Cl
inactive: [1] 40.9% | [2] -45.9% | [3] -2.6% | [4] -5.85% | [5] -15.2% | [6] -57.9%

CNC(=O)c1ccccc1N
inactive: [1] 1.75% | [2] -6.95% | [3] -11.7% | [4] -84.2% | [5] 1.05% | [6] -17.2%

C/C(CC(c1ccccc1)c1ccccc1)=N\Nc1ccc([N+](=O)[O-])cc1[N+](=O)[O-]
inactive: [1] 13.4% | [2] 3.95% | [3] 14.4% | [4] 19.2% | [5] 7.4% | [6] 8.55%

C#C[C@@H](CCCC)OC(=O)N[C@H](C)c1ccccc1
inactive: [1] 58.9% | [2] 49.6% | [3] 64.5% | [4] -11.6% | [5] 22.5% | [6] 16.1%

CCN(CC)CCC(=O)Nc1cc(OC)cc2cccnc12
inactive: [1] 10.7% | [2] 10.5% | [3] 6.25% | [4] -21.1% | [5] -19.4% | [6] -8.1%

Cc1ccc(/C=N/NC(N)=O)cc1
inactive: [1] 25.6% | [2] 15.8% | [3] 12.3% | [4] 10.4% | [5] 17.2% | [6] -3.85%

OCC(O)COCC#Cc1ccccc1 (centres undefined)
inactive: [1] 6% | [2] 1.85% | [3] 3.1% | [4] -60.2% | [5] -14.6% | [6] 16.2%

O=C(O)/C(=C\c1ccccc1Cl)S(=O)(=O)c1ccccc1
inactive: [1] -25.5% | [2] -6.45% | [3] -12.6% | [4] -0.35% | [5] -16% | [6] 15.1%

COc1cc(C2CC(C)(N3CCCC3)Oc3cc4c(cc32)OCO4)cc(OC)c1OC (centres undefined)
inactive: [1] 1.2% | [2] -1.6% | [3] 9.5% | [4] -47.4% | [5] -11.8% | [6] 5.95%

CS(=O)(=O)N1CCCN(S(C)(=O)=O)COC1
inactive: [1] 6.2% | [2] -6.65% | [3] -8.75% | [4] -2.45% | [5] 13.4% | [6] -0.35%

CCOc1ccc(N=Nc2ccc3oc(=O)c(C(=O)Nc4ccc(OC)cc4)cc3c2)cc1
inactive: [1] 11.4% | [2] 5.9% | [3] -17.7% | [4] -22.1% | [5] 0.8% | [6] 11.6%

Cc1cc(C)c(C#N)c(N)n1
inactive: [1] -0.8% | [2] -12.8% | [3] -14.3% | [4] -17.9% | [5] 7.7% | [6] -14.9%

Cc1cccc[n+]1CC(=O)c1ccccc1
inactive: [1] 17.2% | [2] 31.2% | [3] 34.5% | [4] -3.65% | [5] 18.6% | [6] 20.9%

CCOc1ccc(C(CC)c2cc3c(cc2OC)OCO3)cc1 (centres undefined)
inactive: [1] -1.95% | [2] -0.1% | [3] -9.35% | [4] -42.8% | [5] 6% | [6] -1.7%

CCCCCCC[CH2][Sn]1([CH2]CCCCCCC)[O]C(=O)c2cccnc2[O]1
inactive: [1] 27.4% | [2] 7.3% | [3] 13.2% | [4] 10.3% | [5] 17.2% | [6] 19.8%

CC(C)(C#N)OC(=O)c1cc([N+](=O)[O-])cc([N+](=O)[O-])c1
inactive: [1] 8.55% | [2] 4.45% | [3] 13.1% | [4] -14.9% | [5] -9.55% | [6] -2.1%

CN(CC(=O)O)C(=N)N
inactive: [1] -8.3% | [2] -11.8% | [3] -19.9% | [4] -2.75% | [5] -24.6% | [6] -9.2%

Cc1cc(C)c(C#N)c(NN)n1
inactive: [1] -5.35% | [2] -2.8% | [3] 11.1% | [4] 12.2% | [5] -0.5% | [6] -1.05%

CCOc1ccccc1C=C1c2ccccc2C(=O)c2ccccc21
inactive: [1] 10.3% | [2] -7.6% | [3] -3.6% | [4] -21.6% | [5] 18.1% | [6] 6.25%

CC1(c2ccccc2)CC(c2cccc([N+](=O)[O-])c2)=NO1 (centres undefined)
inactive: [1] 27.4% | [2] 15.9% | [3] 36.9% | [4] 34.9% | [5] 28.6% | [6] 23.4%

Cc1ccccc1OCC(O)COC(=O)CCS(=O)(=O)O (centres undefined)
inactive: [1] -25.1% | [2] -7% | [3] -7.85% | [4] 8.1% | [5] 37.2% | [6] -6.3%

O=C1CSC(c2ccc(F)cc2)N1c1nncs1 (centres undefined)
inactive: [1] 5.2% | [2] 3.65% | [3] 9.7% | [4] 3.6% | [5] 31.6% | [6] 7.45%

CC1C=CC(C(N)C(=O)O)O1 (centres undefined)
inactive: [1] -9.9% | [2] -17.6% | [3] -13.1% | [4] -0.7% | [5] -5.35% | [6] -9.85%

CC1CC(c2ccccc2)(c2ccccc2)CN1C (centres undefined)
inactive: [1] -16.1% | [2] 9.4% | [3] 6.55% | [4] -45.3% | [5] 15.2% | [6] 8.5%

CN1CCN(CC(=O)N2c3ccccc3Sc3cc4ccccc4cc32)CC1
inactive: [1] 2.3% | [2] -3.3% | [3] -30% | [4] -1.95% | [5] -13.7% | [6] 28.6%

CC(=O)Oc1ccc2c(c1)c1c(OC(C)=O)c(N(C)C(C)=O)cc(OC(C)=O)c1n2C
inactive: [1] 22.4% | [2] -0.65% | [3] 3.85% | [4] 12.4% | [5] -3.7% | [6] 5.6%

Nc1ccccc1NC(=O)C(F)(F)F
inactive: [1] -2.45% | [2] -5.4% | [3] 3.3% | [4] -8.4% | [5] -8.75% | [6] 1.15%

Cc1cc(C)c2c(c1)CC(C)(C)C(=O)OC2=O
inactive: [1] -16.2% | [2] -23.9% | [3] -9.65% | [4] 2.4% | [5] -10.3% | [6] -11.2%

O=C1CCCC(=O)C1=Cc1c[nH]c2ccccc12
inactive: [1] 4.3% | [2] 2% | [3] -4.35% | [4] -43% | [5] -16.1% | [6] 15.1%

CCOC(=O)CSc1nc(-c2ccc(Cl)cc2)c(C#N)c(=O)[nH]1
inactive: [1] 5.9% | [2] -0.45% | [3] 2% | [4] 27.1% | [5] 8.85% | [6] -79%

N#CC1=C(N)N(c2ccccc2)C(c2ccccc2)C1(C#N)C#N (centres undefined)
inactive: [1] 6.45% | [2] 14.2% | [3] -8.3% | [4] -4.9% | [5] -22.9% | [6] -4.75%

CC/C=C(\CCC)C(C#N)(CC)C(=O)OCC (centres undefined)
inactive: [1] 9.1% | [2] -33.6% | [3] -21.2% | [4] -7.6% | [5] -24.6% | [6] -9.55%

CCC(=O)n1cc2ccc([N+](=O)[O-])cc2n1
inactive: [1] 1.35% | [2] 1.35% | [3] -4% | [4] -57.8% | [5] 13.2% | [6] -3.05%

C/C=C/C(O)CCCC (centres undefined)
inactive: [1] -13.2% | [2] -7.15% | [3] 4.15% | [4] 2.75% | [5] -28.2% | [6] -7.2%

CC(C)C(C(N)=O)C(C)(C)C (centres undefined)
inactive: [1] 1.1% | [2] 4.2% | [3] 14.9% | [4] 8.6% | [5] -7.5% | [6] -9.55%

O=C1c2ccccc2C(=O)N1c1ccc(C(F)(F)F)cc1[N+](=O)[O-]
inactive: [1] -1.25% | [2] 16.2% | [3] 19.7% | [4] -15.8% | [5] 14.5% | [6] 7.2%

O=[N+]([O-])c1ccc(/C(CBr)=N/N2CCCCC2)cc1
inactive: [1] -19.6% | [2] -24.9% | [3] -4.6% | [4] 3.55% | [5] -9.65% | [6] -13.6%

O=C(NCc1ccccc1)c1ccc([N+](=O)[O-])cc1
inactive: [1] -7.2% | [2] 13.8% | [3] 10.3% | [4] -44.2% | [5] 22.8% | [6] 11.7%

From PubChem BioAssay (NCI)
